Assay results published in the supplement of paper PMC12350171.
Structures can show the parent of a compound that is named as a salt.

Tests used:
Conditions in all cases: 20 µM
[1] = tested on: Haemophilus parainfluenzae; experiment: growth AUC normalised to DMSO control (fraction of control); higher = less growth inhibition, active = hit call of the paper
Outline: (§1)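 For the AUC endpoint, growth curves were integrated by the trapezoidal rule up to the exponential-to-stationary transition and normalised to DMSO controls on the same plate. The curves came from OD578 readings taken hourly for 24 h, in three biological replicates. Pathogens had been passaged anaerobically twice and inoculated at an OD578 of 0.01 into pre-reduced mGAM plates carrying 20 μM compound and 1% DMSO, sealed with breathable membranes. Medium for Haemophilus parainfluenzae also contained hemin and NAD.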

[2] = tested on: Salmonella enterica typhimurium; experiment: as above
Outline: as §1

[3] = tested on: Shigella flexneri; experiment: as above
Outline: as §1

[4] = tested on: Vibrio cholerae; experiment: as above
Outline: as §1

[5] = tested on: Yersinia pseudotuberculosis; experiment: as above
Outline: as §1

[6] = tested on: P. vulgatus RND KO; experiment: growth AUC normalised to DMSO control (median) (fraction of control); higher = less growth inhibition, active = hit call of the paper
Outline: (§2)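 After two overnight anaerobic passages, strains were inoculated at OD578 0.01 into mGAM in 96-well plates containing approved-drug library compounds at 20 μM and 1% DMSO. Growth was followed by reading OD578 hourly for 24 h within an anaerobic incubator. Area under the curve, taken by the trapezoidal rule up to the start of stationary phase, was normalised to same-plate vehicle wells, and the median of three biological replicates is listed.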

[7] = tested on: P. vulgatus WT; experiment: as above
Outline: as §2

[8] = tested on: S. enterica typhimurium WT; experiment: as above
Outline: as §2

[9] = tested on: S. enterica typhimurium tolC KO; experiment: as above
Outline: as §2

Measured: growth AUC normalised to DMSO control
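For growth AUC normalised to DMSO control (median) in this document: active when median AUC fell below 0.1.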

NCCCNCCSP(=O)(O)O [Amifostine]
inactive: [1] 1.02 | [2] 1.02 | [3] 0.99 | [4] 1.01 | [5] 0.992 | [6] 1.02 | [7] 1.07 | [8] 1.02 | [9] 1.01

CCN[C@@H](C)Cc1cccc(C(F)(F)F)c1 [Dexfenfluramine hydrochloride]
inactive: [1] 1.01 | [2] 0.995 | [3] 1.02 | [4] 1.02 | [5] 0.995 | [6] 1 | [7] 1.02 | [8] 0.996 | [9] 1

COc1ccc(C(=O)N2CCCC2=O)cc1 [Aniracetam]
inactive: [1] 0.993 | [2] 1 | [3] 0.998 | [4] 1.01 | [5] 0.972 | [6] 0.996 | [7] 1.01 | [8] 0.995 | [9] 0.997

CC(=O)OCC1=C(C(=O)O)N2C(=O)[C@@H](N)[C@H]2SC1 [Cephalosporanic acid, 7-amino]
active: [6] 0.0227 | [7] 0.0158
inactive: [1] 0.942 | [2] 0.999 | [3] 0.987 | [4] 0.968 | [5] 0.99 | [8] 1 | [9] 0.983

CN1CCN(C(=O)OC2c3nccnc3C(=O)N2c2ccc(Cl)cn2)CC1 (configuration not stated) [Zopiclone]
inactive: [1] 1.01 | [2] 0.996 | [3] 1 | [4] 0.998 | [5] 0.996 | [6] 0.999 | [7] 1.01 | [8] 0.994 | [9] 0.999

CN(C)[C@@H]1C(=O)C(C(N)=O)=C(O)[C@@]2(O)C(=O)C3=C(O)c4c(O)cccc4[C@@](C)(O)[C@H]3C[C@@H]12 [Tetracycline hydrochloride]
active: [1] 0.0479 | [2] 0.00376 | [3] 0.0389 | [4] 0.0365 | [5] 0.0501 | [6] 0.0124 | [7] 0.013 | [8] 0.0084 | [9] 0.00234

O=[N+]([O-])O[C@H]1CO[C@H]2[C@@H]1OC[C@H]2O[N+](=O)[O-] [Isosorbide dinitrate]
inactive: [1] 1.07 | [2] 1.03 | [3] 1.02 | [4] 1.09 | [5] 1.01 | [6] 0.94 | [7] 0.94 | [8] 0.996 | [9] 1.01

CC(C)N(CCC(C(N)=O)(c1ccccc1)c1ccccn1)C(C)C (configuration not stated) [Disopyramide]
inactive: [1] 0.997 | [2] 0.993 | [3] 0.988 | [4] 0.983 | [5] 0.996 | [6] 1 | [7] 0.998 | [8] 1 | [9] 0.983

CCN(CC)C(C)C(=O)c1ccccc1 (configuration not stated) [Amfepramone hydrochloride]
inactive: [1] 0.998 | [2] 0.995 | [3] 0.982 | [4] 0.999 | [5] 1.02 | [6] 1.01 | [7] 1.01 | [8] 1.01 | [9] 0.988

CN(C)C(=O)Oc1ccc[n+](C)c1 [Pyridostigmine iodide]
inactive: [1] 0.994 | [2] 1 | [3] 1.03 | [4] 1.02 | [5] 0.992 | [6] 1 | [7] 1.03 | [8] 1.01 | [9] 0.991

C[N+]1([O-])[C@@H]2C[C@@H](OC(=O)[C@H](CO)c3ccccc3)C[C@H]1[C@@H]1O[C@@H]12 (some centres not stated) [Scopolamin-N-oxide hydrobromide]
inactive: [1] 0.991 | [2] 0.992 | [3] 1.02 | [4] 1.07 | [5] 1.01 | [6] 1.04 | [7] 1.02 | [8] 1.02 | [9] 1.01

CC(=O)OCC(=O)[C@H]1CC[C@H]2[C@@H]3CC[C@H]4C[C@H](O)CC[C@]4(C)[C@H]3C(=O)C[C@]12C [Alfadolone acetate]
inactive: [1] 1.26 | [2] 1.01 | [3] 0.99 | [4] 0.987 | [5] 0.992 | [6] 1.04 | [7] 1.05 | [8] 1.01 | [9] 0.941

C[C@]12Cc3c[nH]nc3C[C@@H]1CC[C@@H]1[C@@H]2CC[C@@]2(C)[C@H]1CC[C@]2(C)O [Stanozolol]
inactive: [1] 0.949 | [2] 1.01 | [3] 0.987 | [4] 0.998 | [5] 1 | [6] 0.959 | [7] 0.966 | [8] 1.02 | [9] 0.966

NCC(CC(=O)O)c1ccc(Cl)cc1 (configuration not stated) [Baclofen]
inactive: [1] 1.04 | [2] 1.01 | [3] 1.01 | [4] 1.01 | [5] 0.992 | [6] 1.02 | [7] 1.07 | [8] 1.02 | [9] 0.999

O=[N+]([O-])O[C@@H]1CO[C@H]2[C@@H]1OC[C@@H]2O [Isosorbide mononitrate]
inactive: [1] 1.05 | [2] 1.01 | [3] 1.03 | [4] 1.02 | [5] 1 | [6] 0.946 | [7] 0.958 | [8] 1 | [9] 0.99

CCC1(c2ccc(N)cc2)CCC(=O)NC1=O (configuration not stated) [Glutethimide, para-amino]
inactive: [1] 1.04 | [2] 1.01 | [3] 1 | [4] 1.04 | [5] 0.988 | [6] 1.02 | [7] 1.04 | [8] 1.02 | [9] 0.993

COc1ccc2c(c1)[C@]13CCCC[C@@H]1[C@H](C2)N(C)CC3 [Dextromethorphan hydrobromide monohydrate]
inactive: [1] 1.02 | [2] 0.982 | [3] 0.988 | [4] 0.955 | [5] 0.97 | [6] 1.02 | [7] 1 | [8] 0.995 | [9] 0.985

CC(C)(C)NCC(O)c1cc(Cl)c(N)c(Cl)c1 (configuration not stated) [Clenbuterol hydrochloride]
inactive: [1] 0.984 | [2] 0.958 | [3] 0.979 | [4] 0.992 | [5] 0.993 | [6] 0.981 | [7] 1.01 | [8] 1 | [9] 0.992

O=c1[nH]c2ccccc2n1C1CCN(CCCC(c2ccc(F)cc2)c2ccc(F)cc2)CC1 [Pimozide]
inactive: [1] 0.788 | [2] 0.998 | [3] 1 | [4] 1.07 | [5] 1.02 | [6] 1.14 | [7] 1 | [8] 0.998 | [9] 0.971

CC(C)(C)NCC(O)c1ccccc1Cl (configuration not stated) [Tulobuterol hydrochloride]
inactive: [1] 1 | [2] 1 | [3] 1.01 | [4] 1.03 | [5] 0.893 | [6] 0.991 | [7] 1.01 | [8] 0.99 | [9] 1.01

C=CCN1CC[C@]23c4c5ccc(O)c4O[C@H]2C(=O)CC[C@@]3(O)[C@H]1C5 [Naloxone hydrochloride]
inactive: [1] 1.01 | [2] 0.981 | [3] 1.03 | [4] 1 | [5] 1.01 | [6] 1.03 | [7] 0.997 | [8] 1.01 | [9] 1

CCn1cc(C(=O)O)c(=O)c2cc3c(cc21)OCO3 [Oxolinic acid]
active: [1] 0.0639 | [2] 0.0132 | [3] 0.0542 | [4] 0.0353 | [5] 0.0367 | [8] 0.0291 | [9] 0.0105
inactive: [6] 0.951 | [7] 0.922

Fc1ccc(C(OCCN2CCN(CCCc3ccccc3)CC2)c2ccc(F)cc2)cc1
inactive: [1] 0.991 | [2] 1 | [3] 0.998 | [4] 0.944 | [5] 0.995 | [6] 0.994 | [7] 0.966 | [8] 0.999 | [9] 0.914

OC(c1ccccc1)(c1ccccc1)C1CCNCC1 [Azacyclonol]
inactive: [1] 0.982 | [2] 0.999 | [3] 0.988 | [4] 0.967 | [5] 1 | [6] 1 | [7] 1.03 | [8] 1.01 | [9] 0.99

C[C@]12CC[C@H](O)C[C@H]1CC[C@@H]1[C@@H]2C[C@@H](O)[C@]2(C)[C@@H](C3=CC(=O)OC3)CC[C@]12O [Digoxigenin]
inactive: [1] 1.01 | [2] 1.03 | [3] 0.999 | [4] 1.03 | [5] 0.998 | [6] 0.998 | [7] 1.04 | [8] 1.01 | [9] 1

CC(O)(CS(=O)(=O)c1ccc(F)cc1)C(=O)Nc1ccc(C#N)c(C(F)(F)F)c1 (configuration not stated) [Bicalutamide]
inactive: [1] 1.12 | [2] 1.05 | [3] 1.08 | [4] 1.1 | [5] 1.01 | [6] 0.982 | [7] 0.988 | [8] 1.01 | [9] 0.954

O=C(CCCN1CCC(n2c(=O)[nH]c3ccccc32)CC1)c1ccc(F)cc1 [Benperidol]
inactive: [1] 1.03 | [2] 0.981 | [3] 0.998 | [4] 0.998 | [5] 0.975 | [6] 1.01 | [7] 1.02 | [8] 0.993 | [9] 0.956

COc1ccc(CCN2CCC(Nc3nc4ccccc4n3Cc3ccc(F)cc3)CC2)cc1 [Astemizole]
inactive: [1] 1.02 | [2] 1.05 | [3] 0.997 | [4] 0.934 | [5] 1.02 | [6] 1.01 | [7] 0.986 | [8] 1 | [9] 0.962
